Among the data in PubChem BioAssay (NCI) are growth inhibition values, retold here.

Assay [1] in a line: NCI Yeast Anticancer Drug Screen. Data for the rad50 strain (AID 155).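 Further: 0% = growth of vehicle-only cultures of the same strain.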 The note with it: S. cerevisiae rad50 strain growth inhibition, stronger effect = higher value. The method in brief: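 Vehicle-treated cultures provide the reference for the growth inhibition reported for compound-exposed, repair-deficient yeast.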
Assay [2] in a line: NCI Yeast Anticancer Drug Screen. Data for the mec2-1 strain (AID 157). The note with it: S. cerevisiae mec2-1 strain, stronger effect = higher value. The method in brief: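 Cells of the genetically defined mec2-1 yeast strain are incubated with test compound. Inhibition of growth is calculated against vehicle-treated controls.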
The nature of assay [3]: NCI Yeast Anticancer Drug Screen. Data for the sgs1 mgt1 strain (AID 161).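 Further: 0% = growth of cultures given vehicle only.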 The conditions noted are these: S. cerevisiae sgs1 mgt1 strain, stronger effect = higher value. The method in brief: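 Read-out: growth inhibition vs vehicle controls. Cells: mutant yeast strain deficient in DNA damage repair.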
The nature of assay [4]: NCI Yeast Anticancer Drug Screen. Data for the cln2 rad14 strain (AID 165).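 Further: 0% = growth equal to vehicle treated cultures.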 The conditions noted are these: S. cerevisiae cln2 rad14 strain, stronger effect = higher value. The method in brief:
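The screen exposed genetically defined yeast (cln2 rad14) to test compounds and scored growth inhibition relative to vehicle-treated controls.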

Assay [5] can be described thus: NCI Yeast Anticancer Drug Screen. Data for the bub3 strain (AID 167). The note with it: S. cerevisiae bub3 mutant strain, stronger effect = higher value. The method in brief: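 Mutant yeast screening strain plus compound; vehicle-treated cultures serve as the 0% inhibition reference.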
The nature of assay [6]: NCI Yeast Anticancer Drug Screen. Data for the mlh1 rad18 strain (AID 175). The note with it: S. cerevisiae mlh1 rad18 strain growth inhibition, stronger effect = higher value. The method in brief: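 Compound-treated yeast growth, normalised to vehicle controls. Strain bears defined DNA repair mutations.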
[7] abbreviates: at 5.0 µM (retest, dose inferred, filed as 0.5).
[8] abbreviates: at 50.0 µM (retest, dose inferred, filed as 5.0).

Compounds without any hit were thinned out: in the full panel of roughly 79,000, 15% have a hit. Values without a mark were called inactive. Calls of active or inactive are those of the source. No stated cut-off is given here; in the data, active means growth inhibition above about 70%; inactive means the rest.

Regarding `Cc1c2ccccc2c(CCl)c2ccc3ccccc3c12`, the growth inhibition in assay [1] (setting [7]) is 99% (active); in assay [1] (setting [8]), 98% (active); in assay [1] (at 50.0 µM), 97.7% (active); in assay [2] (setting [7]), 100% (active); in assay [2] (setting [8]), 99% (active); in assay [2] (at 50.0 µM), 97.2% (active). The growth inhibition is 100% (active) in assay [3] (setting [7]); 99% (active) in assay [3] (setting [8]); 98.3% (active) in assay [3] (at 50.0 µM); 99% (active) in assay [4] (setting [7]); 99% (active) in assay [4] (setting [8]); 97.5% (active) in assay [4] (at 50.0 µM). The growth inhibition in assay [5] (setting [7]) is 99% (active); in assay [5] (setting [8]) it was 99% (active); in assay [5] (at 50.0 µM), 98.8% (active); in assay [6] (setting [7]), 100% (active); in assay [6] (setting [8]) it was 99% (active); in assay [6] (at 50.0 µM), 96.8% (active).
With `CCOC(=O)N1C=CC(=C2C(=C3C=CN(C(=O)OCC)C=C3)C(=C3C=CN(C(=O)OCC)C=C3)C2=C2C=CN(C(=O)OCC)C=C2)C=C1`, the growth inhibition was 55% in assay [1] (setting [7]); 95% (active) in assay [1] (setting [8]); 95.9% (active) in assay [1] (at 50.0 µM); -4% in assay [2] (setting [7]); 57% in assay [2] (setting [8]); 75.3% (active) in assay [2] (at 50.0 µM). In addition, the growth inhibition in assay [3] (setting [7]) is -4%; in assay [3] (setting [8]), 60%; in assay [3] (at 50.0 µM), 65.8%; in assay [4] (setting [7]), -3%; in assay [4] (setting [8]), 52%; in assay [4] (at 50.0 µM), -0.55%. Moreover, the growth inhibition in assay [5] (setting [7]) was -4%; in assay [5] (setting [8]) it was 47%; in assay [5] (at 50.0 µM) it was 54.1%; in assay [6] (setting [7]) it was 1%; in assay [6] (setting [8]) it was 58%; in assay [6] (at 50.0 µM), 85.7% (active).
With `O=C(O)c1ccccc1-c1ccccc1C(=O)Nc1ccc2c(c1)Cc1cc(F)ccc1-2`, the growth inhibition in assay [1] (setting [7]) was 22%; in assay [1] (setting [8]), 97% (active); in assay [1] (at 50.0 µM), 94.1% (active); in assay [2] (setting [7]), -3%; in assay [2] (setting [8]), 97% (active); in assay [2] (at 50.0 µM), 97.5% (active). The growth inhibition was -8% in assay [3] (setting [7]); 95% (active) in assay [3] (setting [8]); 97.9% (active) in assay [3] (at 50.0 µM); -19% in assay [4] (setting [7]); 96% (active) in assay [4] (setting [8]); 96.8% (active) in assay [4] (at 50.0 µM). In addition, the growth inhibition in assay [5] (setting [7]) was -27%; in assay [5] (setting [8]), 92% (active); in assay [5] (at 50.0 µM) it was 97.8% (active); in assay [6] (setting [7]), -2%; in assay [6] (setting [8]), 97% (active); in assay [6] (at 50.0 µM), 97.2% (active).
With `COc1cc(Nc2ccc(O)cc2)c2ncccc2c1`, the growth inhibition in assay [1] (setting [7]) is 34%; in assay [1] (setting [8]), 93% (active); in assay [1] (at 50.0 µM) it was 94.9% (active); in assay [2] (setting [7]), 18%; in assay [2] (setting [8]), 97% (active); in assay [2] (at 50.0 µM) it was 69.2%. Besides, the growth inhibition in assay [3] (setting [7]) was 16%; in assay [3] (setting [8]), 97% (active); in assay [3] (at 50.0 µM) it was 94.7% (active); in assay [4] (setting [7]), 5%; in assay [4] (setting [8]) it was 89% (active); in assay [4] (at 50.0 µM) it was 21.1%. Besides, the growth inhibition in assay [5] (setting [7]) is 7%; in assay [5] (setting [8]), 94% (active); in assay [5] (at 50.0 µM), 45.3%; in assay [6] (setting [7]) it was 33%; in assay [6] (setting [8]), 96% (active); in assay [6] (at 50.0 µM) it was 94.5% (active).
Consider `CC(C)c1cc(C(C)C)c(Cl)c(Cl)c1O` (tested in a mixture with another compound), for which the growth inhibition is 1% in assay [1] (setting [7]); 44% in assay [1] (setting [8]); 99.3% (active) in assay [1] (at 50.0 µM); 3% in assay [2] (setting [7]); 100% (active) in assay [2] (setting [8]); 99.5% (active) in assay [2] (at 50.0 µM). In addition, the growth inhibition in assay [3] (setting [7]) is 6%; in assay [3] (setting [8]) it was 98% (active); in assay [3] (at 50.0 µM), 99.5% (active); in assay [4] (setting [7]), 5%; in assay [4] (setting [8]), 73% (active); in assay [4] (at 50.0 µM), 98.9% (active). The growth inhibition was 0% in assay [5] (setting [7]); 77% (active) in assay [5] (setting [8]); 87.5% (active) in assay [5] (at 50.0 µM); -1% in assay [6] (setting [7]); 14% in assay [6] (setting [8]); 84.5% (active) in assay [6] (at 50.0 µM).
For the compound `COc1cccc2c1C(=O)c1c(O)c3c(c(O)c1C2=O)C[C@@](O)(C(O)CO)C[C@@H]3OC1CC(N(Cc2ccccc2)Cc2ccccc2)C(O)C(C)O1` (some centres not stated), the growth inhibition in assay [1] (setting [7]) is 45%; in assay [1] (setting [8]), 98% (active); in assay [1] (at 50.0 µM), 86.8% (active); in assay [2] (setting [7]), 13%; in assay [2] (setting [8]) it was 98% (active); in assay [2] (at 50.0 µM) it was 85.8% (active). Further, the growth inhibition was 29% in assay [3] (setting [7]); 98% (active) in assay [3] (setting [8]); 65.6% in assay [3] (at 50.0 µM); 18% in assay [4] (setting [7]); 97% (active) in assay [4] (setting [8]); 45.1% in assay [4] (at 50.0 µM). In addition, the growth inhibition in assay [5] (setting [7]) is 20%; in assay [5] (setting [8]) it was 98% (active); in assay [5] (at 50.0 µM), 62%; in assay [6] (setting [7]), 50%; in assay [6] (setting [8]), 97% (active); in assay [6] (at 50.0 µM), 84% (active).
As for `Fc1ccc(NC(=S)SCc2ccco2)cc1`, the growth inhibition is 5% in assay [1] (setting [7]); 87% (active) in assay [1] (setting [8]); 89% (active) in assay [1] (at 50.0 µM); 0% in assay [2] (setting [7]); 71% (active) in assay [2] (setting [8]); 61.6% in assay [2] (at 50.0 µM). For the same compound, the growth inhibition in assay [3] (setting [7]) is 5%; in assay [3] (setting [8]), 67%; in assay [3] (at 50.0 µM), 84.7% (active); in assay [4] (setting [7]), 1%; in assay [4] (setting [8]), 24%; in assay [4] (at 50.0 µM), 42.5%. Also, the growth inhibition in assay [5] (setting [7]) was -5%; in assay [5] (setting [8]), 34%; in assay [5] (at 50.0 µM) it was 26.6%; in assay [6] (setting [7]), 1%; in assay [6] (setting [8]), 77% (active); in assay [6] (at 50.0 µM), 95.4% (active).
On to `O=C(N/N=C/c1ccccn1)c1ccccc1[O-].O=C(N/N=C/c1ccccn1)c1ccccc1[O-].[Co+2]`, for which the growth inhibition in assay [1] (setting [7]) was 5%; in assay [1] (setting [8]), 0%; in assay [1] (at 50.0 µM) it was 38.2%; in assay [2] (setting [7]) it was 21%; in assay [2] (setting [8]), 0%; in assay [2] (at 50.0 µM), 48.1%. For the same compound, the growth inhibition in assay [3] (setting [7]) is 13%; in assay [3] (setting [8]), 5%; in assay [3] (at 50.0 µM) it was 42.5%; in assay [4] (setting [7]) it was 14%; in assay [4] (setting [8]) it was 2%; in assay [4] (at 50.0 µM), 72.8% (active). Moreover, the growth inhibition in assay [5] (setting [7]) was 17%; in assay [5] (setting [8]), 2%; in assay [5] (at 50.0 µM) it was 99.2% (active); in assay [6] (setting [7]), 18%; in assay [6] (setting [8]), -2%; in assay [6] (at 50.0 µM) it was 66.8%.
As for `CC(=O)Oc1c(Br)ccc2cc(C(Br)Br)c(C(=O)c3ccccc3)nc12`, the growth inhibition in assay [1] (setting [7]) is 55%; in assay [1] (setting [8]), 55%; in assay [1] (at 50.0 µM), 83.6% (active); in assay [2] (setting [7]), 38%; in assay [2] (setting [8]) it was 38%; in assay [2] (at 50.0 µM), 87.5% (active). The growth inhibition in assay [3] (setting [7]) is 51%; in assay [3] (setting [8]), 51%; in assay [3] (at 50.0 µM), 87.5% (active); in assay [4] (setting [7]) it was 30%; in assay [4] (setting [8]), 30%; in assay [4] (at 50.0 µM) it was 82.9% (active). Moreover, the growth inhibition in assay [5] (setting [7]) is 25%; in assay [5] (setting [8]), 25%; in assay [5] (at 50.0 µM), 83.9% (active); in assay [6] (setting [7]), 53%; in assay [6] (setting [8]), 53%; in assay [6] (at 50.0 µM) it was 81.4% (active).
